Measurements reported in PubChem BioAssay.

Experiment: small-molecule binders of probe aLefty1, primary screen, biochemical, small-molecule microarray, 635/667 nm fluorescence (AID 1153);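 also: score merges spot fluorescence with signal-to-noise ratio from the scanned slide images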
Conditions: higher = more signal
Work on `COCCOC(=O)N1C(=O)[C@@]2(c3ccccc31)[C@H](c1ccc(OCCO)cc1)N1[C@H](c3ccccc3)[C@H](c3ccccc3)OC(=O)[C@H]1[C@@H]2C(=O)N1CCCCCCC1` yielded a composite z-score of 2.77. Molecule `CCCCCN1CC=CC23O[C@@H]4/C=C\CCC(C)OC(=O)C4[C@H]2C(=O)N(CCCCCCO)[C@@H]3C1=O` (stereo not given in full) has a composite z-score of 0.0378. In the case of `COCCOC(=O)N1C(=O)[C@@]2(c3ccccc31)[C@H](c1ccccc1OCCO)N1[C@H](c3ccccc3)[C@H](c3ccccc3)OC(=O)[C@H]1[C@@H]2C(=O)N1CCCCCCC1`, the composite z-score is reported as 3.11. With `C=C[C@@H](OC)[C@H](OC(=O)Nc1ccc(SC)cc1)c1ccc(OCCO)cc1` the composite z-score was 0.137. `COC(=O)[C@@]1(Cc2ccc(F)cc2)[C@H]2c3cc(C(=O)N(C)C)n(Cc4c(CO)[nH]cc(C)c4=O)c3C[C@H]2CN1C(=O)c1ccccc1` gave a composite z-score of 0.0752. `Cc1ccccc1C(O)C1C=CC2C(=O)N(c3ccccc3)C(=O)C2N1Nc1ccc([N+](=O)[O-])cc1` (stereo not given) gave a composite z-score of 0.186. Molecule `COc1cc(NN2C(C(O)c3cc(OC)c(OC)c(OC)c3)C=CC3C(=O)N(c4ccccc4)C(=O)C32)cc(OC)c1OC` (stereo not given) has a composite z-score of 1.02. Molecule `C=CCC(OC(C)=O)[C@@H]1[C@@H](N(Cc2cccc3ccccc23)C(=O)c2cccc3ccccc23)c2cc(OCCCO)ccc2N1C(=O)c1ccc2ccccc2c1` (stereo not given in full) has a composite z-score of -0.333. Molecule `COC(=O)[C@@]1(Cc2ccccc2)[C@H]2c3cc(C(=O)N4CCCC4)n(CCSCCO)c3C[C@H]2CN1C(=O)c1ccccc1` has a composite z-score of 0.597. `Cc1cccc([C@H]2C[C@H]3C(I)=C[C@@H]2C(=O)[C@]32CO2)c1` gave a composite z-score of -0.0559. In the case of `O=C1C2C=CC(C(O)C=Cc3ccc([N+](=O)[O-])cc3)N(Nc3ccccc3)C2C(=O)N1c1ccccc1` (stereo not given), the composite z-score is reported as 0.424. With `CC(=O)NCCCC[C@@H]1NC(=O)[C@H]2C[C@@H](C(=O)NCCCCCNC(=O)CS)[C@@H](c3cccc(OCCO)c3)N2C1=O` the composite z-score was -0.0573. `C=C[C@H](C)[C@H](OC(=O)Nc1ccc(OC)cc1)c1ccc(OCCO)cc1` showed a composite z-score of 0.126. In the case of `CCOC(=O)C[C@H]1[C@H](OC(=O)c2ccc(C(=O)c3ccccc3)cc2)[C@@H](NC(=O)CC(C)C)c2cc(OCCCO)ccc2N1C(=O)Cc1ccc(OC)cc1`, the composite z-score is reported as 0.243. For `Cc1ccccc1C(O)C1C=CC2C(=O)NC(=O)C2N1Nc1ccc(Cl)cc1Cl` (stereo not given), the composite z-score was 0.219. With `COc1cc2c(cc1O)C(c1ccc(CN3CCCC3)cc1)N(C)CC2` (stereo not given) the composite z-score was -0.446. `COc1ccc([Si](C)(C)[C@@H]2[C@@H](CCn3cc([C@H](O)c4ccccc4)nn3)O[C@]3(C(=O)N(Cc4cccc(N5C(=O)c6cccc7cccc5c67)c4)c4ccccc43)[C@H]2C)cc1` gave a composite z-score of 0.0056. Work on `CC(C)(C)OC(=O)CC[C@]1(C(=O)N2CCCCC2)COC(c2ccc(OCCCO)cc2)=N1` yielded a composite z-score of -0.403. Work on `COCCOC(=O)N1C(=O)[C@@]2(c3cc(C#CC4=CCCCC4)ccc31)[C@H](c1ccc(O)cc1)N1[C@H](c3ccccc3)[C@H](c3ccccc3)OC(=O)[C@H]1[C@@H]2C(=O)NC[C@H](O)c1ccccc1` yielded a composite z-score of 0.0406. Work on `CN(C)CCCCCCNC(=O)[C@@H]1C[C@@H]2C(=O)N[C@@H](CCCCN)C(=O)N2[C@@H]1c1ccc(O)cc1` yielded a composite z-score of 3.1. With `Cc1ccc(N2C(=O)c3ccccc3[C@](C)(C(=O)NCc3ccccc3)[C@@H]2c2ccc(CO)cc2)nc1` the composite z-score was 0.205. Molecule `C=C[C@@H](C)[C@@H](OC(=O)Nc1ccc(SC)cc1)c1ccc(OCCO)cc1` has a composite z-score of -0.156. With `C=C(/C(=C/C[C@@H](OC(=O)c1ccncc1)c1cccc(OCCO)c1)c1cnc2ccccc2c1)C(C)C` the composite z-score was 0.13. `O=c1cccc(-c2ccco2)o1` showed a composite z-score of -0.103. `O=C1C2C=CC(C(O)c3cc(C(F)(F)F)cc(C(F)(F)F)c3)N(Nc3ccccc3F)C2C(=O)N1c1ccccc1` (stereo not given) showed a composite z-score of 1.01. In the case of `O=C(N1CCOCC1)[C@@]1(CCS(=O)(=O)c2ccccc2)N=C(c2ccc(OCCCO)cc2)O[C@H]1c1ccccc1`, the composite z-score is reported as 0.446. For `COCCCNC(=O)[C@@]1(Sc2ccc(C)cc2)CC(=O)N(C(C)C)[C@@H]1c1ccc(CO)cc1I`, the composite z-score was 0.0445. `C=C(C)[C@@H]1CC=C(C(O)C2C=CC3C(=O)N(c4ccccc4)C(=O)C3N2Nc2ccc(C#N)cc2)CC1` (stereo not given in full) gave a composite z-score of 0.619. For `C=C(COC)/C(=C/C[C@@H](OC(=O)c1ccncc1)c1ccccc1OCCO)c1cc(C(=O)OC)ccc1OC`, the composite z-score was -0.0654. For `CC(C)C[C@@H]1NC(=O)[C@@H]2C[C@H](C(=O)NCCCCCC[N+](C)(C)C)[C@H](c3cccc(OCCO)c3)N2C1=O`, the composite z-score was 0.22.
